Data taken from PubChem BioAssay AID651789 (National Center for Advancing Translational Sciences (NCATS), 2012).
Inconclusive results are not listed. Active and inactive are the calls of the source. Calls come from the whole dose curve; as a rule, active = well fitted inhibition curve with a large enough effect; inconclusive = small, poorly fitted or top-dose-only effect; inactive = no such curve, though single readings can be large or run the other way.

Test: Acumen qHTS Assay for Inhibitors of the mTORC1 Signaling Pathway in WT MEF Cells: Hit Validation; note: nearly all actives have a fitted effect of over 60% in size;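 for activity change, negative = inhibition: percent of cells above a cutoff set by 7.5 nM rapamycin treated wells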
Conditions: Acumen imaging; series mostly up to 37.3 µM; activity change, negative = inhibition: at the top concentration
Source text: The mammalian target of rapamycin (mTOR) is an intracellular serine/threonine kinase Aberrant regulation of mTOR signaling plays a causative role in a number of human diseases, including cancer, benign tumors such as lymphangioleiomyomatosis (LAM) and Tuberous Sclerosis Complex (TSC), and metabolic diseases such as diabetes and obesity. This project aims to identify inhibitors of ribosomal protein S6 (rpS6) phosphorylation. The phosphorylation of rpS6 is a key event downstream of mTOR activation. The assay uses a phospho-specific antibody of phospho-rpS6 to detect inhibitors of mTOR activation. Mutations in the Tsc1 and Tsc2 genes are the underlying genetic lesions responsible for TSC, causing constitutive activation of the mTORC1 pathway and leading to profound effects on cell metabolism. Aberrant metabolism in cancer has recently received significant attention as a target to develop therapeutic agents in the treatment of cancer.1 As Tsc2-/- cells have lost the ability to respond to energy and growth factor deprivation, these cells are unable to properly down regulate cellular biosynthetic processes in response to metabolic stress, and are thus extremely sensitive to glucose deprivation-induced death.2 A central goal of this project is to explore the unique cell survival and metabolic properties of cells with Tsc1 or Tsc2 by screening for compounds that selectively target the Tsc2-/- MEFs by screening both Tsc2-/- and WT MEF cell lines. We hope to better understand these aspects of TSC physiology in order to exploit them for therapeutic benefit.
NIH Molecular Libraries Probe Production Centers Network [MLPCN]
NIH Chemical Genomics Center [NCGC]
Assay Submitter (PI): Blenis, John; Harvard University
For quantitative high throughput analysis of mTORC1 signaling, we developed a cell-based assay for immuno-fluorescence based detection of rpS6 phosphorylation on the Acumen Explorer that will be used a platform for the primary small molecule screen. Mouse embryonic fibroblasts (MEFs) are cultured in 1536-well plates using DMEM + 10% FBS. Twenty-four hrs after plating, test compounds (solubilized in DMSO) are delivered and incubated with the cells for 24 hrs at 37 degree Celsius. Following the incubation, media with compound is aspirated and the cells are fixed in 4% paraformaldehyde (PFA) containing PBS + 0.2% TX-100. Next, PFA is aspirated, cells are washed two times with PBS plus 0.2% TX-100 and the cells are blocked for 1 hr at room temperature (blocking buffer: LiCOR Blocking Buffer plus 0.2% TX-100). This is followed by aspiration and staining with Alexa-488 conjugated-phospho-rpS6 Ser235/236 antibody for 2 hours at room temperature (Cell Signaling Technology # 4803, 1:50 dilution in blocking buffer). Cells are washed two times with PBS plus 0.2% TX-100, and stained with 10 uM propidium iodide (PI) for 20-25 minutes for cell number measurement (1:500 dilution of Hoescht staining is also added for IN Cell imaging). The plates are scanned on the Acumen Explorer laser scanning instrument (TTP Labtech) using the 488nm laser for simultaneous excitation of the Alexa-488 and PI. […] Fluorescence emission from the PI stain is selected using a 575-640 nm band pass filter. The normalized phospho-S6 staining is calculated as the ratio of the integrated Alexa 488 intensity divided by the integrated PI intensity for the single concentration rapamycin control (7.5 nM) and DMSO columns. […] Inhibition of the pathway is defined based on the normalized phospho-S6 intensity in rapamycin treated cells. Active cells are defined as those with a normalized phospho-S6 staining above this threshold, and each treatment is reported as the % positive cells in the well, where thresholds are defined by selecting wells with the highest and lowest signal and differentiating between the % non-active and % active populations. In addition to the pathway specific phospho-S6 endpoint, the number of PI stained cells from the Acumen is recorded as a measure of cell viability. […]
Potency is the fitted concentration of half-maximal effect.

Activity change, negative = inhibition, inactive:
COc1ccc(S(=O)(=O)NCCc2csc3nc(-c4ccc(Cl)cc4)nn23)cc1C 0.763%, CCC(C(=O)N1CCN(c2cccc(C)c2C)CC1)n1nc(C)c2sc3ccccc3c2c1=O (stereo not given) 23.3%, Cc1ccc(CN(Cc2ccco2)C(=O)c2cccc(C)c2)cc1 8.98%, CCN1CCOC(=O)C1CC(=O)Nc1ccc(Br)cc1 (stereo not given) 11.3%, COc1ccc2c(c1)CC(C(=O)Nc1cc(Cl)ccc1C)CO2 (stereo not given) 6.87%, O=C(Nc1ccc(-c2cc(C(F)(F)F)nn2-c2ccccc2)cc1)c1cccc(F)c1 -23.2%, Cc1oc2c(cc(NS(=O)(=O)c3ccc(C(C)C)cc3)c3ccccc32)c1C(=O)OCc1ccccc1 -26%, Cc1cccc(Oc2coc3cc(OCC(=O)NC4CCCCC4)ccc3c2=O)c1 2.69%, COc1ccc(CCNC(=O)C(C)n2nc(C)c3sc4ccccc4c3c2=O)c(OC)c1 (stereo not given) 31%, CCOc1ccc(NC(=O)CN2C(=O)C(c3ccc(Cl)cc3)=NC2(C)C)cc1 39%, COc1ccc(NC(=O)CSc2nc3ccccc3n2Cc2cccc(OC)c2)cc1 -26.4%, CC(C)N(C(=O)Cn1cc(S(=O)(=O)Cc2ccc(Cl)cc2)c2ccccc21)C(C)C -3.05%, COc1cc(-c2ccno2)ccc1S(=O)(=O)N1CCN(c2cc(C)ccc2C)CC1 0%, CCOC(=O)Cc1ccc(NC(=O)n2ncc3cc(Cl)ccc32)cc1 15.1%, CC[C@H](CO)Nc1nc(NCc2ccccc2)c2ncn(C(C)C)c2n1 -51.5%, COCCCNC(=O)c1ccc(CSc2nc3cccnc3n2Cc2ccc(OC)cc2)cc1 -10.2%, CCC(C)Sc1oc(-c2ccco2)nc1S(=O)(=O)c1ccc(C)cc1 (stereo not given) -0.763%, COc1ccc(C)cc1NC(=O)C(Cc1ccccc1)NS(=O)(=O)c1ccc(Br)s1 (stereo not given) 6.44%, CCOC(=O)C1CCN(C(=O)CSc2c3c(nc4ccc(Cl)cc24)CCCC3)CC1 -12.9%, Cc1nnc(C(=O)NC(C)(C)c2nc(C(=O)NCc3ccc(F)cc3)c(O)c(=O)n2C)o1 -18.9%, Cc1cccc(CSc2cn(CC(=O)N3CCCCCC3)c3ccccc23)c1 60.5%, CCCCCCCCCCCCCCC[C@H](O)[C@@H](N)CO -6.82%, CCc1ccc(CNc2ncc(-c3cccc(OC)c3)n2C)cc1 -20.4%, COc1ccc(C2=NS(=O)(=O)N(C)C(C(=O)Nc3ccc(OC(F)(F)F)cc3)=C2)cc1 26.6%, COc1cccc(C(=O)Nc2ccc(-c3cc(C(F)(F)F)nn3-c3ccccc3)cc2)c1 -20.9%, O=C(CC1(O)C(=O)N(CCc2ccccc2)c2ccc(Br)cc21)c1ccccc1O (stereo not given) -24.1%, CCCN1C(=O)C(Cc2nc3ccccc3c(=O)n2CC)c2ccccc21 (stereo not given) 44%, CCOc1ccc(CCNC(=O)CCc2c(C)nc3cc(-c4ccccc4OC)nn3c2C)cc1 1.97%, CCCCN(CC)CCNC(=O)C1CCN(c2nnc(C)c3c(C)n(-c4ccc(C)cc4)nc23)CC1 49.9%

Potency, active:
CCc1ccc(NC(=O)C2CCCN(S(=O)(=O)c3c(C)noc3/C=C/N(C)C)C2)cc1 (stereo not given) 2.07 µM, CC(C)S(=O)(=O)c1oc(-c2ccc(F)cc2)nc1S(=O)(=O)c1ccc(F)cc1 0.521 µM, CCCCC(CC)CNC(=O)c1ccc(Cn2c(=O)[nH]c3cc(OC)c(OC)cc3c2=O)cc1 (stereo not given) 13.1 µM, Cc1cccc(CS(=O)(=O)c2ncc(Cl)c(C(=O)Nc3nnc(C(C)C)s3)n2)c1 14.7 µM, CCCCS(=O)(=O)c1oc(-c2ccc(F)cc2)nc1S(=O)(=O)c1ccc(C)cc1 5.21 µM, FC(F)(F)c1cccc(Nc2c3c(nc4ccc(Cl)cc24)CCC3)c1 16.5 µM, CCOC(=O)c1c(NC(=O)c2ccc(S(=O)(=O)N(CCOC)CCOC)cc2)sc2c1CC(C)(C)NC2(C)C 3.29 µM, Cc1ccccc1CS(=O)(=O)c1ncc(Cl)c(C(=O)Nc2nnc(C(C)C)s2)n1 11.7 µM, CCCOCc1cc(CN2CCN(c3ccccc3OC)CC2)c(O)c2ncccc12 1.47 µM, CCOc1ccc(N(Cc2ccccc2)C(=O)c2nc(S(C)(=O)=O)ncc2Cl)cc1 2.07 µM, CCc1nnc(NC(=O)c2nc(S(=O)(=O)Cc3cccc(C)c3)ncc2Cl)s1 5.21 µM
